“And” between values parts separate entries of the source, which are not always exact repeats. Equal values may be shown once. Where a structure was tested more than once in an assay, its records may differ in their call. The source made the active and inactive calls. How the source made its calls: active means hit-call score of the fitted dose curve at least 0.9, where 1 is the maximum; inactive means score below 0.9.
Tests used:
[1] = read-out: Cyclin D1 (CCND1), CCND1 (gene 595); assay: LTEA_HepaRG_CCND1: Life Technologies and Expression Analysis (LTEA) Assay for Cyclin D1 (CCND1) using HepaRG (AID 2283451); conditions: mRNA level, 48 h; actives raise or lower the signal;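 on AC50: differentiated human HepaRG liver cells in serum-free induction medium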
Method in brief: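 Expression of CCND1 was quantified by qRT-PCR on Fluidigm arrays using ACTB, GAPDH and POLR2A as reference genes. HepaRG cultures, plated 48 h beforehand, were dosed for 48 h at up to 100 uM (half-log, 8 points) in 0.5% DMSO.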

[2] = read-out: catalase (CAT), CAT (gene 847); assay: LTEA_HepaRG_CAT: Life Technologies and Expression Analysis (LTEA) Assay for catalase (CAT) using HepaRG (AID 2283452); conditions: mRNA level, 48 h; actives raise or lower the signal
Method in brief: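 HepaRG cells in serum-free induction medium, 0.5% DMSO vehicle, exposed 48 h in duplicate over 8 half-log concentrations from 100 uM. CAT mRNA measured by qRT-PCR, normalized to ACTB, GAPDH, POLR2A; bidirectional fit versus DMSO.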

[3] = read-out: flavin-containing dimethylaniline monooxygenases 3 (FMO3), FMO3 (gene 2328); assay: LTEA_HepaRG_FMO3: Life Technologies and Expression Analysis (LTEA) Assay for flavin-containing dimethylaniline monooxygenases 3 (FMO3) using HepaRG (AID 2283453); conditions: mRNA level, 48 h; actives raise or lower the signal;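 on AC50: differentiated human HepaRG liver cells in serum-free induction medium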
Method in brief: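 FMO3 transcript quantified by TaqMan qRT-PCR against three housekeeping genes after 48 h chemical exposure of HepaRG cells. Eight-point half-log series, top 100 uM, 0.5% DMSO vehicle; phenobarbital 1mM induction control; up- or down-regulation fitted.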

[4] = read-out: Cytochrome P450 (CYP1A1), CYP1A1 (gene 1543); assay: LTEA_HepaRG_CYP1A1: Life Technologies and Expression Analysis (LTEA) Assay for Cytochrome P450 (CYP1A1) using HepaRG (AID 2283454); conditions: mRNA level, 48 h; actives raise or lower the signal
Method in brief: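 CYP1A1 transcript levels measured by Fluidigm qRT-PCR against three housekeeping genes, 48 h after chemical dosing of human HepaRG cells (highest concentration 100 uM, half-log steps, 0.5% DMSO vehicle). Gain or loss of signal fitted relative to DMSO.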

[5] = read-out: CFLAR gene, CFLAR (gene 8837); assay: LTEA_HepaRG_CFLAR: Life Technologies and Expression Analysis (LTEA) Assay for CFLAR gene using HepaRG (AID 2283455); conditions: mRNA level, 48 h; actives raise or lower the signal
Method in brief: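 qRT-PCR read-out (Fluidigm/TaqMan) of CFLAR mRNA, normalized to three housekeeping genes, in differentiated human HepaRG cells after 48 h chemical exposure; 8-point half-log series from 100 uM in 0.5% DMSO; bidirectional curve fitting versus DMSO.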

[6] = CEETOX_H295R_TESTO: CeeTox H295R High-throughput Steroidogenesis Assay for Testosterone (TESTO) (AID 2283457); conditions: actives raise or lower the signal
Method in brief: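 Testosterone secreted into the medium over 48 h by H295R cells (maximum passage 10) was quantified by LC-MS/MS after MTBE extraction. Fitted in both directions against DMSO, with concentrations diluted until MTT viability was ≥70%.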

[7] = read-out: growth arrest and DNA damage 45 (GADD45A), GADD45A (gene 1647); assay: LTEA_HepaRG_GADD45A: Life Technologies and Expression Analysis (LTEA) Assay for growth arrest and DNA damage 45 (GADD45A) using HepaRG (AID 2283458); conditions: mRNA level, 48 h; actives raise or lower the signal
Method in brief: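 GADD45A expression was measured by TaqMan qRT-PCR against three housekeeping genes (ACTB, GAPDH, POLR2A) after 48 h treatment of HepaRG cells. Eight-point half-log series up to 100 uM in 0.5% DMSO, run in duplicate.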

[8] = read-out: Forkhead box O3 (FOXO3), FOXO3 (gene 2309); assay: LTEA_HepaRG_FOXO3: Life Technologies and Expression Analysis (LTEA) Assay for Forkhead box O3 (FOXO3) using HepaRG (AID 2283459); conditions: mRNA level, 48 h; actives raise or lower the signal
Method in brief: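 qRT-PCR readout of FOXO3 transcript, normalized to three housekeeping genes (ACTB, GAPDH, POLR2A); gain or loss fitted against 0.5% DMSO vehicle. HepaRG cells, 48 h chemical exposure, 8-point half-log series, top 100 uM.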

[9] = read-out: ABC Transporter (ABCB1), ABCB1 (gene 5243); assay: LTEA_HepaRG_ABCB1: Life Technologies and Expression Analysis (LTEA) Assay for ABC Transporter (ABCB1) using HepaRG (AID 2283460); conditions: mRNA level, 48 h; actives raise or lower the signal
Method in brief: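 HepaRG, 48 h exposure, 8-pt half-log series from 100 uM, 0.5% DMSO vehicle, duplicates. Readout: ABCB1 transcript by Fluidigm TaqMan qRT-PCR, housekeeping-normalized; bidirectional curve fit vs DMSO baseline.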

[10] = read-out: ABC Transporter (ABCC3), ABCC3 (gene 8714); assay: LTEA_HepaRG_ABCC3: Life Technologies and Expression Analysis (LTEA) Assay for ABC Transporter (ABCC3) using HepaRG (AID 2283462); conditions: mRNA level, 48 h; actives raise or lower the signal
Method in brief: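 Transcript level by TaqMan qRT-PCR, normalised to three housekeeping genes, fitted in both directions relative to vehicle. Chemicals tested in duplicate at eight half-log concentrations up to 100 uM for 48 h on HepaRG cells (0.5% DMSO).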

[11] = read-out: ABC Transporter (ABCB11), ABCB11 (gene 8647); assay: LTEA_HepaRG_ABCB11: Life Technologies and Expression Analysis (LTEA) Assay for ABC Transporter (ABCB11) using HepaRG (AID 2283463); conditions: mRNA level, 48 h; actives raise or lower the signal
Method in brief: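 HepaRG, 48 h exposure, 8-pt half-log CRC top 100 uM, 0.5% DMSO vehicle, duplicates. Readout: TaqMan qRT-PCR of ABCB11 mRNA, housekeeping-normalized (ACTB/GAPDH/POLR2A). Bidirectional fit vs DMSO baseline.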

[12] = read-out: ABC Transporter (ABCC2), ABCC2 (gene 1244); assay: LTEA_HepaRG_ABCC2: Life Technologies and Expression Analysis (LTEA) Assay for ABC Transporter (ABCC2) using HepaRG (AID 2283464); conditions: mRNA level, 48 h; actives raise or lower the signal
Method in brief: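 Endpoint is ABCC2 transcript level from qRT-PCR, normalized to three housekeeping genes and fitted bidirectionally relative to DMSO. Human HepaRG cells received test chemical for 48 h at up to 100 uM (8 points, half-log steps, 0.5% DMSO), duplicate wells.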

[13] = read-out: Broad substrate specificity ATP-binding cassette transporter ABCG2 (Homo sapiens) (UniProt Q9UNQ0); assay: LTEA_HepaRG_ABCG2: Life Technologies and Expression Analysis (LTEA) Assay for ABC Transporter (ABCG2) using HepaRG (AID 2283465); conditions: mRNA level, 48 h; actives raise or lower the signal
Method in brief: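 HepaRG, 48 h exposure, 8-pt half-log series from 100 uM, 0.5% DMSO vehicle, duplicates. Readout: ABCG2 transcript by qRT-PCR (Fluidigm array), housekeeping-normalized; bidirectional curve fit relative to DMSO baseline.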

[14] = read-out: Peroxisomal acyl-coenzyme A oxidase 1 (ACOX1) gene, ACOX1 (gene 51); assay: LTEA_HepaRG_ACOX1: Life Technologies and Expression Analysis (LTEA) Assay for Peroxisomal acyl-coenzyme A oxidase 1 (ACOX1) gene using HepaRG (AID 2283467); conditions: mRNA level, 48 h; actives raise or lower the signal
Method in brief: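 HepaRG, 48 h chemical exposure, 8-pt half-log series from 100 uM top, 0.5% DMSO vehicle, duplicates. Readout: ACOX1 mRNA by Fluidigm qRT-PCR, housekeeping-normalized; bidirectional fit vs DMSO baseline.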

[15] = read-out: Alkaline Phosphatase, Placental (ALPP) gene, ALPP (gene 250); assay: LTEA_HepaRG_ALPP: Life Technologies and Expression Analysis (LTEA) Assay for Alkaline Phosphatase, Placental (ALPP) gene using HepaRG (AID 2283468); conditions: mRNA level, 48 h; actives raise or lower the signal;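 on AC50: differentiated human HepaRG liver cells in serum-free induction medium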
Method in brief: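 ALPP transcript level, measured by qRT-PCR and normalized to three housekeeping genes (ACTB, GAPDH, POLR2A), after 48 h dosing of differentiated HepaRG in serum-free induction medium. Top concentration 100 uM with half-log dilutions (8 points, 0.5% DMSO, duplicates); bidirectional fitting relative to DMSO.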

[16] = read-out: Bcl-2 (BAD) gene, BAD (gene 572); assay: LTEA_HepaRG_BAD: Life Technologies and Expression Analysis (LTEA) Assay for Bcl-2 (BAD) gene using HepaRG (AID 2283469); conditions: mRNA level, 48 h; actives raise or lower the signal
Method in brief: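 HepaRG, 48 h exposure, 8-pt half-log curve from 100 uM in 0.5% DMSO, duplicates. Readout: TaqMan qRT-PCR for BAD mRNA, housekeeping-normalised (ACTB/GAPDH/POLR2A); gain or loss fitted against DMSO baseline.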

[17] = read-out: Bcl-2 (BAX) gene, BAX (gene 581); assay: LTEA_HepaRG_BAX: Life Technologies and Expression Analysis (LTEA) Assay for Bcl-2 (BAX) gene using HepaRG (AID 2283470); conditions: mRNA level, 48 h; actives raise or lower the signal
Method in brief: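 Gene expression measured by Fluidigm qRT-PCR with three housekeeping genes for normalisation. HepaRG cells, plated 48 h beforehand, treated 48 h at up to 100 uM (8-point, half-log) in 0.5% DMSO. Bidirectional fitting versus DMSO.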

Broad substrate specificity ATP-binding cassette transporter ABCG2 (Homo sapiens), sequence (Q9UNQ0 whole entry, looked up): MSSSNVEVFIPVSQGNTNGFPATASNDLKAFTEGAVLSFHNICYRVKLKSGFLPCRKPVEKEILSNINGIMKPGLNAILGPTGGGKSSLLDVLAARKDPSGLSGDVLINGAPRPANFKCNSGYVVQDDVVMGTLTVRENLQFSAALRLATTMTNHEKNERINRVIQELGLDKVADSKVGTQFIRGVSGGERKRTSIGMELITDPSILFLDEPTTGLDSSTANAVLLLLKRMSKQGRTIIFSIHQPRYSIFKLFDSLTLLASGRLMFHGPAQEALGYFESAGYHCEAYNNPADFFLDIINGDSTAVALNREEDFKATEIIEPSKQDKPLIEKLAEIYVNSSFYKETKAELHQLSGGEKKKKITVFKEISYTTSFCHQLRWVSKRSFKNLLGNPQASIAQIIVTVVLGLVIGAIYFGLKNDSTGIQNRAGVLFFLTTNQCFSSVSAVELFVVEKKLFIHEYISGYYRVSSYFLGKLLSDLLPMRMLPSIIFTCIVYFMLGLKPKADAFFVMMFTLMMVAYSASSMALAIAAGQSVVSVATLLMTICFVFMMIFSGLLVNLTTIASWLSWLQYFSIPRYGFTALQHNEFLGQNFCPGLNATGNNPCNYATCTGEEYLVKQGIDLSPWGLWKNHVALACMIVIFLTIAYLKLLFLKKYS

Cc1cc(Cl)ccc1OCC(=O)O
outcome [1]: inactive
outcome [2]: inactive
outcome [3]: inactive
AC50 [4]: 50 µM (active)
outcome [5]: inactive
outcome [6]: inactive
outcome [7]: inactive
outcome [8]: inactive
outcome [9]: inactive
outcome [10]: inactive
AC50 [11]: 50 µM (active)
outcome [12]: inactive
outcome [13]: inactive
AC50 [14]: 34.3 µM (active)
outcome [15]: inactive
outcome [16]: inactive
outcome [17]: inactive

C=CCC1=C(C)C(OC(=O)C2C(C=C(C)C)C2(C)C)CC1=O (stereo not drawn)
AC50 [1]: 88.2 µM (active)
outcome [1]: inactive
AC50 [2]: 83.6 µM (active) and 16.6 µM (active)
outcome [2]: inactive
AC50 [3]: 80.2 µM (active)
outcome [3]: inactive
AC50 [4]: 50 µM (active) and 31.8 µM (active) and 35.1 µM (active)
outcome [5]: inactive
outcome [7]: inactive
outcome [8]: inactive
outcome [9]: inactive
outcome [10]: inactive
AC50 [11]: 64.8 µM (active) and 79.9 µM (active) and 19 µM (active)
outcome [12]: inactive
AC50 [13]: 50 µM (active) and 79.2 µM (active)
AC50 [14]: 90.9 µM (active)
outcome [14]: inactive
AC50 [15]: 92.4 µM (active) and 71.1 µM (active)
outcome [15]: inactive
outcome [16]: inactive
outcome [17]: inactive
